Shown are actives, neighbours in structure and some others; about 3.6% of the full set was active somewhere.
ERa coact pot = enhancers of ERα–SRC-1 coactivator binding, primary screen, biochemical, TR-FRET, ERα LBD, low estradiol; AID 639, 2007; coactivator binding (% of control), % at 25.6 µM; 86,000 compounds, 1.3% hits; Estrogen receptor (Homo sapiens), P03372; TR-FRET ERalpha-LBD/SRC-Cy5 coactivator binding, 2 h; 100 = basal binding, no effect; in the data active = activity above about 200%;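 also: binding measured in presence of low estradiol as agonist stimulus; 0% = peptide alone without receptor and 100% = receptor with peptide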
NFkB transloc inh = inhibitors of IL-1B driven NFkB p65 nuclear import, primary screen, imaging, HUVEC, IL-1B stimulus, high-content imaging; HUVEC IL-1B NFkB p65 nuclear translocation imaging; 94,000 compounds, 0.43% hits; inhibition, % at 2 µM;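 active = inhibition above about 30% together with a positive call from visual inspection of the well image, limit read from the data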;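 also: nuclear over cytoplasmic p65 intensity ratio measured by imaging; 0% = IL-1B stimulated DMSO wells and 100% = unstimulated DMSO wells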
HUVEC tox IL1B = cytotoxicity in IL-1B stimulated HUVEC, primary screen, cytotoxicity control for IL-1B NFkB translocation project, imaging, Hoechst nuclear count, IL-1B stimulus | AID 845, 2007 | cell count reduction, % at 2 µM | HUVEC cell count loss | 94,000 compounds, 0.41% hits;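 active = cell count reduction more than 3 SD above the screen-wide mean, cut at about 70% in these data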;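 also: normalized per plate to untreated control cells as the no-loss baseline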
IL1B NFkB pot = enhancers of NFkB p65 translocation in HUVEC – imaging, IL-1B stimulus, high-content imaging, primary screen; HUVEC IL-1B NFkB p65 nuclear translocation imaging; activation, % at 2 µM; 94,000 compounds, 0.3% hits; AID 819, 2007;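 active = activation above 40%, about the mean plus 3 SD, also judged a hit on visual image review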;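 also: percent activation is computed from the nuclear over cytoplasmic p65 intensity ratio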
ERa SRC1 inh = ERα–SRC-1 coactivator interaction inhibitors, primary screen, biochemical, TR-FRET, ERα LBD, estradiol-bound. Estrogen receptor (Homo sapiens), P03372. TR-FRET ER-alpha LBD / SRC-1 peptide. AID 629, 2007. inhibition, % at 25.6 µM. 86,000 compounds, 1.7% hits; in the data active = inhibition above about 50%;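 also: 0% = receptor plus peptide control and 100% = peptide only without receptor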
ERb coact inh = inhibitors of ERβ-SRC1 coactivator interaction, primary screen, biochemical, TR-FRET, ERβ LBD, SRC-1 peptide; TR-FRET ER-beta LBD / SRC1-Cy5 peptide binding; receptor agonist-loaded with 1 µM estradiol; 86,000 compounds, 1.3% hits; Estrogen receptor beta (Homo sapiens), Q92731; inhibition, % at 25.6 µM;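 active = compounds whose percent inhibition of the receptor-coactivator binding signal exceeds about 50% in the single-dose screen, limit read from the data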;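 also: 0% = receptor plus peptide wells without compound and 100% = peptide-only wells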
Target sequence (Q92731 whole entry, looked up, the tested form may be a part): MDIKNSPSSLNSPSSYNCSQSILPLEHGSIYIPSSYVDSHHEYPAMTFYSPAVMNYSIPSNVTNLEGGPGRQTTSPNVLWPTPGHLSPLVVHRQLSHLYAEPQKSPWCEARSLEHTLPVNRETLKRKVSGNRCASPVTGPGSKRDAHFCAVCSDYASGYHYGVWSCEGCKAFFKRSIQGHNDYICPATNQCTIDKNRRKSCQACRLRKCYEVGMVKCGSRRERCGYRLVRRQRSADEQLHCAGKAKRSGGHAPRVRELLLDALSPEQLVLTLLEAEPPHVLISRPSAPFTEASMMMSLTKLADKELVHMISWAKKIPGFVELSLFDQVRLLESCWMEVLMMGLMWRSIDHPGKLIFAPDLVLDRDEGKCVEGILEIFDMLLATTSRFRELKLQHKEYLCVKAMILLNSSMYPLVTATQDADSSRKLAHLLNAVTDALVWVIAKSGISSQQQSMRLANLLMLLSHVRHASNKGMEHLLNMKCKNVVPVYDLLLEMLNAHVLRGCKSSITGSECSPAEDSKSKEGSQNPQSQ
* marks the source's active call; other numbers are inactive results; · = not tested or not shown; [ ] = dose if it differs, or a comment.

SMILES	ERa coact pot	NFkB transloc inh	HUVEC tox IL1B	IL1B NFkB pot	ERa SRC1 inh	ERb coact inh
O=C(Nc1ccccc1C(=O)NC1CCCCC1)c1ccco1	75.1	4.1	-10.4	-4.1	11.9	17.8
COc1ccc(CCNC(=O)c2c(-c3ccccc3)noc2C)cc1OC	124.4	·	·	·	4.6	-1.2
COc1ccc(OC)c(NC(=O)CCN2CCCCCC2)c1	45.6	-1.8	8.5	1.8	50.6*[fluorescence artefact?]	48.0
CCC(C)n1cnc2c(c1=O)c1nc3ccccc3nc1n2Cc1ccc2c(c1)OCO2 (stereo unspecified)	122.8	7.0	-4.2	-7.0	1.8	11.2
CCn1c(=N)c(C(N)=O)cc2c(=O)n3cccc(C)c3nc21	64.7	-11.4	13.6	11.4	50.0*	36.8
COc1ccccc1NCCC(=O)OCC(=O)NCc1ccco1	30.4	-2.9	-7.0	2.9	77.4*[fluorescence artefact?]	61.3*[fluorescence artefact?]
COc1ccc(CNC(=O)C2CCCN(S(=O)(=O)c3cc(C)ccc3OC)C2)cc1 (stereo unspecified)	115.1	64.2*	7.6	-64.2	1.6	-1.3
CCCCn1c(SCC(=O)N2CCOCC2)nnc1-c1ccoc1C	89.5	29.6	85.8*	-29.6	4.4	5.9
O=C(Cn1c(=O)oc2cc(S(=O)(=O)N3CCCC3)ccc21)Nc1ccc(C(F)(F)F)cc1	144.0	-28.0	0.5	28.0	69.3*[fluorescence artefact?]	2.9
CCCCC(=O)NCCc1cc2c(C)ccc(C)c2[nH]c1=O	93.8	-16.7	-34.6	16.7	8.1	-3.4
Cc1ccc(C)c2[nH]c(=O)c(C(c3nnnn3Cc3ccco3)N3CCc4ccccc4C3)cc12 (stereo unspecified)	220.2*[fluorescence artefact?]	5.1	-20.6	-5.1	19.2	31.3
COc1ccc(C)cc1NC(=O)Nc1ccc(Br)cn1	242.5*	0.1	-2.4	-0.1	10.0	33.9
CS(=O)(=O)c1ccc2nc(NC(=O)CCC(=O)c3cccs3)sc2c1	67.2	3.5	20.5	-3.5	67.7*	39.6
Cc1ccn(CCSCC(=O)O)n1	113.3	-3.7	86.3*	3.7	-0.3	4.7
Cc1ccc(Oc2ccc(NC(=O)c3ccco3)cc2)cc1	80.5	·	·	·	0.5	6.4
CCOC(=O)c1[nH]c2ccc(Cl)cc2c1NC(=O)c1nonc1C	221.4*[fluorescence artefact?]	-14.5	-13.1	14.5	13.6	9.6
OCCNCCCOc1ccc(Cl)cc1Br	·	4.8	-19.3	-4.8	·	·
COc1ccc(NC(=O)Cn2nnc(-c3ccccc3NC(=O)c3ccco3)n2)cc1	148.6	4.5	2.3	-4.5	27.7	51.9*[fluorescence artefact?]
CCc1nc(SCC(=O)NCc2ccco2)c2c3c(sc2n1)CCCC3	179.2	9.1	-53.5	-9.1	11.3	11.0
O=c1cc(CSc2nnc(-c3cccs3)n2Cc2ccccc2)nc2sc3ccccc3n12	96.2	-0.6	6.0	0.6	75.4*[fluorescence artefact?]	64.8*
COc1ccc2[nH]c3nc(SCc4nnc(-c5ccc(C)cc5)o4)nnc3c2c1	196.7	2.7	24.6	-2.7	80.6*	64.5*[fluorescence artefact?]
COc1cc(/C=C/C(=O)CC(=O)/C=C/c2ccc(O)c(OC)c2)ccc1O	33.4	·	·	·	37.5	59.5*[fluorescence artefact?]
COc1ccccc1NC(=O)N1CCc2[nH]c3ccc(Cl)cc3c2C1	105.6	5.1	-29.7	-5.1	-5.8	-3.0
C=CCN(C)CCCNC(=O)/C=N/O	106.7	·	·	·	-8.1	-5.0
COC(=O)c1sc(N2C(=O)c3oc4ccccc4c(=O)c3C2c2cccs2)nc1C (stereo unspecified)	·	7.9	-53.5	-7.9	·	·
SMILES	ERa coact pot	NFkB transloc inh	HUVEC tox IL1B	IL1B NFkB pot	ERa SRC1 inh	ERb coact inh
CCOC(=O)c1[nH]c2ccc(OC)cc2c1NC(=O)c1nonc1C	123.8	-20.6	-7.7	20.6	-1.7	-0.1
O=C(NCc1ccco1)c1cc2cc3ccc(Cl)cc3nc2o1	182.4	1.4	-28.4	-1.4	66.5*	55.6*
C=CCn1cnc2c(c1=O)c1nc3ccccc3nc1n2-c1ccccc1	95.8	·	·	·	-4.1	27.6
COc1ccc(CCNC(=O)C2CCN(C(=O)NC3CCCCC3)CC2)cc1	103.0	38.8*	-7.8	-38.8	-9.2	0.5
CN(C)C(=O)CSc1nnc([C@H](Cc2c[nH]c3ccccc23)NC(=O)OC(C)(C)C)o1	95.5	·	·	·	2.3	-3.1
Cn1c(=O)c(C(=S)NC(=O)C2CC2)c(N)n(Cc2ccccc2)c1=O	105.6	1.4	-0.9	-1.4	-1.9	-3.1
Cc1ccc(OCC(=O)N2CCCCC2)c(Br)c1	108.0	97.0*	87.1*	-97.0	-17.3	-8.6
CC(=O)c1c(COC(=O)c2ccco2)nc2ccccc2[n+]1[O-]	39.4	·	·	·	63.6*	61.2*
CSc1nnc(-c2ccco2)c(-c2ccco2)n1	7.3	8.9	-1.3	-8.9	89.7*[fluorescence artefact?]	91.3*[fluorescence artefact?]
C=CCNC(=S)NNC(=O)c1cccn(Cc2cccc(Cl)c2)c1=O	·	-4.8	29.1	4.8	·	·
OC1C[N+]2(CCCCC2)C1	106.6	-16.9	92.1*	16.9	-0.9	-2.7
COc1ccc(S(=O)(=O)N(CCCN2CCCC2=O)Cc2cc3c(C)cc(C)cc3[nH]c2=O)cc1	107.7	2.1	-8.0	-2.1	6.4	1.0
C=CCNC(=S)NNC(=O)c1cccn(Cc2ccc(Cl)cc2)c1=O	·	-3.9	83.8*	3.9	·	·
COc1cc(SC)ccc1C(=O)Nc1ccc2c(c1)OCCO2	105.0	-44.8	-38.1	44.8*	6.8	-3.4
COCC(=O)Nc1nc2ccc(C)cc2s1	98.0	-6.5	-24.8	6.5	-8.2	-14.4
O=C(COC(=O)c1ccc[nH]c1=O)NCC1CCCO1 (stereo unspecified)	115.5	11.5	-2.1	-11.5	1.1	4.4
Cc1cc(=O)c2n(Cc3ccc(Cl)cc3)nc[n+]2[nH]1	110.0	·	·	·	-10.7	-3.4
Fc1ccc(NCc2cccnc2)cc1F	119.5	·	·	·	62.5*	-2.1
CCOC(=O)c1c(C)c(C(=O)NC(C)COC)c(C)n1CC (stereo unspecified)	118.3	·	·	·	-5.0	-5.8
CSc1nnc(Cc2sc(-c3ccccc3)nc2-c2ccccc2)o1	98.2	·	·	·	5.8	-5.3
Cc1cccc(NC(=O)C23CCC(C)(C2Br)C3(C)C)c1 (stereo unspecified)	·	4.3	3.2	-4.3	·	·
Cc1cc(C)cc(OCc2ccc(C(=O)N3N=C(C(F)F)CC3(O)C(F)F)o2)c1 (stereo unspecified)	·	-16.8	3.5	16.8	·	·
